Test results: PubChem BioAssay AID2057 (The Scripps Research Institute Molecular Screening Center, 2009)
Screen size: about 320,000 compounds; about 2,100 (0.66%) were called active. The sample holds actives, similar compounds and a random draw of the others, so the mix is not that of the screen. Unmarked numbers belong to inactive results.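 How the source made its calls: active means inhibition above the mean inhibition of all tested compounds plus 3 SD, set per campaign (cut at about 40% in these data); inactive means the rest.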

molecular target: Induced myeloid leukemia cell differentiation protein Mcl-1 (Homo sapiens) (UniProt Q07820); test: MCL1-BIM peptide interaction disruptors – biochemical, fluorescence polarization, primary screen (AID 2057); settings: GST-MCL1 / FITC-Bim-BH3 fluorescence polarization; at 10.9 µM; hits give high values;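 further: 0% = DMSO wells and 100% = unlabeled Bim-BH3 peptide control; higher means more loss of mP so more displacement of Bim peptide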
Sequence (Q07820 whole entry, looked up): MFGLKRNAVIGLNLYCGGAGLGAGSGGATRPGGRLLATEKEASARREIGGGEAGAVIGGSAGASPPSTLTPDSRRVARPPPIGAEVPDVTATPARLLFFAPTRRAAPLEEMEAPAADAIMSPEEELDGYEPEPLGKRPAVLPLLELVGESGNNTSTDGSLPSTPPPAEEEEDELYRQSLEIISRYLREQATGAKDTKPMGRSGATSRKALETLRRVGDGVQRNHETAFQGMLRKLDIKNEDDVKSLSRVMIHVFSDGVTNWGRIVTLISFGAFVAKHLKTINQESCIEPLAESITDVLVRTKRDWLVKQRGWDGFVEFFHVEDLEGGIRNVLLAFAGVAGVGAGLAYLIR

SMILES	inhibition
COc1ccccc1C(=O)NCCC(=O)NC(C)CCc1ccccc1 (stereo not drawn)	-13.4%
Cc1ccc(NC(=S)NC(=O)c2ccc(-c3ccccc3)cc2)cc1	4.74%
CN(C(=O)COC(=O)c1cc(=O)[nH]c2ccccc12)C1CCCCC1	1.49%
CCCN(C(=O)c1nc2nccc(C)n2n1)c1c(N)n(Cc2ccccc2)c(=O)[nH]c1=O	0.15%
Cc1c(C)c(C)c(S(=O)(=O)N2CCC3(CC2)OCCO3)c(C)c1C	6.11%
O=C(Cn1c(NCCO)nc2ccccc21)c1ccc(Cl)cc1Cl	-2.09%
COc1ccc(Nc2cc(Cl)ccc2C(=O)O)cn1	62.7% (active)
CC(C)c1ccc2oc(=O)cc(CN3CCN(Cc4ccccc4)CC3)c2c1	-0.09%
O=C(C/C(=N\NC(=O)c1ccccc1Br)C(F)(F)F)c1cccs1	12.5%
COc1ccc(C(=O)NCCNc2ccc([N+](=O)[O-])cn2)cc1	-2.53%
COC(=O)C(C)Sc1ccc2nnc(-c3cccc(F)c3)n2n1 (stereo not drawn)	-5.54%
O=C(C1CCC1)N1CCN(S(=O)(=O)c2ccc([N+](=O)[O-])cc2)CC1	-7.38%
CC(C)c1csc(CN2CCC(CO)(Cc3ccccc3)CC2)n1	8.03%
O=C1c2ccccc2C(=O)c2c1cccc2N1CCN(Cc2ccccc2)CC1	7.86%
C=CCc1cccc(/C=N/NC(=O)COc2ccc(-n3cnnn3)cc2)c1O	11.2%
Cc1nn(C)c(Oc2ccccc2)c1CCNS(=O)(=O)c1ccc(F)cc1	2.92%
c1ccc(CSc2nnc(-c3ccco3)c(-c3ccco3)n2)cc1	82.3% (active)
CCCn1c(C2CCCN2c2nc(-c3ccc(OC)cc3)cs2)nc2ccccc21 (stereo not drawn)	11.8%
O=C(Nc1ccc(C(=O)O)c(O)c1)c1ccccc1	-1.25%
Cc1cc(C)c[n+](-c2nc3ccccc3nc2[N-]S(=O)(=O)c2cccs2)c1	3.38%
CCOc1ccc(NC(=O)CCCCCN2C(=O)[C@@H]3Cc4ccccc4CN3C2=O)cc1	6.32%
Nc1cc(N)nc(SCC(=O)Nc2cccc(S(=O)(=O)N3CCCCC3)c2)n1	-0.58%

SMILES	inhibition
O=c1[nH]c(-c2ccccc2)c(-c2ccccc2)[nH]1	1.68%
Cc1cc(NC(=O)CSc2nc3c(cc2C#N)CCCCC3)no1	2.25%
Cc1ccc(S(=O)(=O)N2CC(C)N(S(C)(=O)=O)C2)cc1 (stereo not drawn)	7.35%
CC1CCc2sc(C(=O)NCC(c3ccco3)N3CCCCC3)cc2C1 (stereo not drawn)	-3.03%
CCOc1cc(NC(=S)NCCCOC)c(OCC)cc1NC(=O)c1ccco1	9.31%
CC[N+](C)(CC)CCC[n+]1c(-c2ccccc2)c2cc(N)ccc2c2ccc(N)cc21	122% (active)
Fc1cccc(Cl)c1CSc1ccc(-c2ccco2)nn1	17.6%
COc1ccc(C2C3=C(CCCC3=O)N(CC(=O)O)C3=C2C(=O)CCC3)cc1	8.95%
CC[C@@H](C)[C@H](NC(=O)CCc1c(C)c2cc3c4c(oc3c(C)c2oc1=O)CCCC4)C(=O)O	8.32%
CCN(C(=O)CSc1ncnc2sccc12)c1c(N)n(Cc2ccccc2)c(=O)[nH]c1=O	0.53%
O=C(OCC(=O)N1CCOCC1)c1ccc2ccccc2c1	-1.12%
COc1ccc(-c2ccc(OC(=O)NC3CCS(=O)(=O)C3)cc2)cc1 (stereo not drawn)	5.93%
Cc1cc(C)c(-c2csc(NC(=O)CCCc3nc4ccccc4c(=O)[nH]3)n2)c(C)c1	-5.51%
CCOc1ccc2nc(N3CCCN(C(=O)Nc4ccccc4C)CC3)c(C#N)cc2c1	48.6% (active)
CCN(CC(=O)Nc1ccccc1C(F)(F)F)C(=O)CSCc1c(C)noc1C	-5.73%
COc1ccc(O)c(/C=N/N=C/c2cccc([N+](=O)[O-])c2)c1	3.97%
COc1cccc(NC(=S)N(CCc2c(C)[nH]c3ccccc23)Cc2ccco2)c1	4.2%
CC(C)COC(=O)C1C2C=CC3(CN(C(C)c4ccc(Br)cc4)C(=O)C13)O2 (stereo not drawn)	-1.26%
Cc1ccc(S(=O)(=O)Nc2nc3ccccc3nc2N2CCc3ccccc3C2)cc1	12.7%
Cc1ccc(OCC(=O)c2cc(C)n(Cc3ccco3)c2C)c([N+](=O)[O-])n1	-1.45%
Cc1ccn2cc(-c3nonc3C)cc2c1	11.9%
COc1ccc(CCNC(=O)CSCc2ccc(Br)cc2)cc1OC	13.2%

SMILES	inhibition
COCCn1c(N)c(NCc2ccccc2)c(=O)[nH]c1=O	73.5% (active)
CCNc1nc(N)nc(-c2cc(Cl)ccc2OC)n1	-1.8%
COc1ccc(C2=CC(c3cccc(OC)c3)n3nnnc3N2)cc1 (stereo not drawn)	37.5%
C=CCNc1nnc(SCC(=O)N2CCCCC2)c2ccccc12	120% (active)
O=c1[nH]c(=S)[nH]c2[nH]c(=S)[nH]c12	92.7% (active)
Cc1nc2nc(C)c(NS(=O)(=O)c3ccc(C(C)(C)C)cc3)c(=O)n2[nH]1	0.66%
COc1ccc(CCn2c(=N)c(C(=O)NCC3CCCO3)cc3c(=O)n4cccc(C)c4nc32)cc1OC (stereo not drawn)	2%
C=CCOC(=O)C1=C(C)N=C2SCCC(=O)N2C1/C=C/c1ccccc1OC (stereo not drawn)	-0.33%
O=c1[nH]c2ccccc2n2c(-c3ccccc3)nnc12	57% (active)
O=C1c2ccccc2C(=O)c2c1cccc2N1CCN(C/C=C/c2ccccc2)CC1	13.8%
O=C(NCc1ccccn1)c1ccc2nc(-c3ccco3)c(-c3ccco3)nc2c1	106% (active)
O=C(O)c1cc(S(=O)(=O)N2CCCCCC2)c(Cl)cc1Cl	4.06%
CCCCn1c(N)c(N(CC(C)C)C(=O)c2ccc(-n3c(C)ccc3C)cc2)c(=O)[nH]c1=O	-0.69%
CCOc1ccccc1NC(=O)C1CCCN(S(=O)(=O)c2ccccc2)C1 (stereo not drawn)	-2.29%
C=C1c2c(Cl)ccc(O)c2C(O)=C2C(=O)[C@]3(O)C(O)=C(C(N)=O)C(=O)[C@@H](N(C)C)[C@@H]3[C@@H](O)C12 (stereo partly drawn)	87.2% (active)
CCOc1ccccc1NC(=S)N1CCN(c2cccc(C)c2C)CC1	4.81%
COc1ccc(CN2C(=O)C(C)S/C2=N/N=C/c2ccco2)cc1 (stereo not drawn)	4.92%
CC1(OC(=O)C2CCCC2)C(=O)C=C2C=C(c3ccc(C#N)cc3)OC=C2C1=O (stereo not drawn)	26.9%
COc1ccc(NC(=O)C(=O)NCC(c2ccco2)N2CCc3ccccc3C2)cc1 (stereo not drawn)	2.73%
NS(=O)(=O)c1cccc(NC(=O)CC23CC4CC(CC(Br)(C4)C2)C3)c1	-1.18%
COc1ccc2ccccc2c1CNCc1ccccn1	4.21%
Cc1cc2oc3ccc(NCCC4CCCN4C)cc3c(=O)c2cc1C (stereo not drawn)	41.8% (active)

SMILES	inhibition
Cc1ccc(C(=O)NC2CCCC(C)C2C)cc1S(=O)(=O)N1CCCCC1 (stereo not drawn)	-1.76%
O=C(Cc1ccc(-n2c(=O)c3sccc3n(Cc3ccc(F)cc3)c2=O)cc1)NCc1ccco1	-2.64%
Cc1ccc(C(=O)O)cc1-c1ccc(/C=C2\SC(=O)N(CC(=O)Nc3ccc4c(c3)OCO4)C2=O)o1	56.2% (active)
CC(C)(C)OC(=O)NCCCC1=CC2=CC(=O)C(C)(OC(=O)c3ccco3)C(=O)C2=CO1 (stereo not drawn)	81.6% (active)
CCOc1ncccc1C(=O)N(C)CC(=O)Nc1ccc(F)cc1	-10.5%
CC(=O)Nc1ccc(S(=O)(=O)N2CCC(C(=O)NC3CC3)CC2)cc1	-6.89%
CCOC(=O)c1oc2c(CN3CCN(CCO)CC3)c(O)c(CC)cc2c(=O)c1-c1nc2ccccc2s1	-0.61%
COc1ccc(SCCN2CCN(CC(C)C)CCC2=O)cc1	-4.27%
Cc1nn(-c2ccc([N+](=O)[O-])cc2)c(N)c1-c1ccccc1	-34.6%
CCCOc1ccc(Cl)cc1Nc1nc(NCCO)nc(N2CCCC2)n1	3.82%
CC(C)N(C(=O)COC(=O)c1ccccc1C(=O)N1CCN(c2ccc(F)cc2)CC1)C(C)C	11.2%
CSc1c(SCc2ccccc2)cnn(Cc2ccccc2)c1=O	181% (active)
O=C(COC(=O)/C=C/c1ccc(OC(F)F)cc1)NC1CCCCC1	-2.99%
CN(C)N=Nc1ccc2nc[nH]c2c1	2.69%
Fc1ccc(CNc2nc3ccccc3n3nnnc23)cc1	60.1% (active)
COCc1c(N)c(C)nc(Cl)c1C#N	8.83%
Oc1ccc(C2Nc3cccc4cccc(c34)N2)cc1	26.6%
O=C(CN1CCN(c2ccccc2O)CC1)NC(=O)NCc1ccccc1	5.09%
COC(=O)c1ccccc1NC(=O)CSc1nc2c(c(=O)[nH]1)CCC2	0.89%
O=C(O)c1ccc2c3c(cccc13)C(=O)N(OS(=O)(=O)c1ccccc1)C2=O	-8.23%
CC1CCN(C(=O)c2ccccc2NC(=O)Cc2ccccc2)CC1	2.82%
Cc1ccc(C(=O)NC(=S)Nc2ccc(N3CCOCC3)cc2)cc1	46.3% (active)
